This passage reports viability decrease (inhibition), inhibition and mean signal results from PubChem BioAssay.

Unmarked numbers belong to inactive results. Unless noted, how the calls were made is not given here.

Broadly, the inhibition is the drop in the measured response relative to a control, in per cent.

Test system in the first assay: not listed separately
Briefly: decreased DLD-1 cellular survival, CellTiter-Glo luminescent readout, NPC compound collection, primary HTS (AID 1117346;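 active means compounds that lower survival of DLD-1 colon cancer cells in the luminescence readout, no cutoff given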). The following applies: DLD-1 viability, CellTiter-Glo luminescence; at 20 µM (top of the series). Background: In ATP-based viability assays light output follows the ATP content of the culture.
As for `CCN(Cc1ccncc1)C(=O)C(CO)c1ccccc1` (configuration not stated), the viability decrease (inhibition) is 3.8%.

As for `CCCc1cc(=O)[nH]c(=S)[nH]1`, the viability decrease (inhibition) was -28.7%.

In the case of `O=C(O)c1cccnc1`, the viability decrease (inhibition) was 4.6%.

For the molecule `CC(C[N+](C)(C)C)OC(N)=O` (configuration not stated), the viability decrease (inhibition) was -7.3%.

As for `COc1ccc(Cl)cc1C(=O)NCCc1ccc(S(=O)(=O)NC(=O)NC2CCCCC2)cc1`, the viability decrease (inhibition) was 14.1%.

As for `N[C@@H](Cc1cc(I)c(Oc2cc(I)c(O)c(I)c2)c(I)c1)C(=O)O`, the viability decrease (inhibition) was -2%.

With `CC1(C)O[C@@H]2[C@@H](CO[C@@]3(COS(N)(=O)=O)OC(C)(C)O[C@@H]23)O1`, the viability decrease (inhibition) was -7.1%.

Turning to `COCCOC(=O)C1=C(C)NC(C)=C(C(=O)OC(C)C)C1c1cccc([N+](=O)[O-])c1` (configuration not stated), the viability decrease (inhibition) was 27.1%.

On to `NNC(=O)c1ccncc1`, for which the viability decrease (inhibition) is 6.5%.

In another assay the target is 6-phosphogluconate dehydrogenase, decarboxylating (Homo sapiens) (UniProt P52209). Briefly: 6PGD enzyme inhibitors, primary screen, biochemical, human, recombinant enzyme, NADPH absorbance (AID 1159550;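 active means at least 20% inhibition of 6-phosphogluconate dehydrogenase activity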). The following applies: recombinant 6PGD, NADPH absorbance 341 nm; at 10 µM; stronger effect = higher value.
Chain of 6-phosphogluconate dehydrogenase, decarboxylating (Homo sapiens) (P52209 whole entry, looked up): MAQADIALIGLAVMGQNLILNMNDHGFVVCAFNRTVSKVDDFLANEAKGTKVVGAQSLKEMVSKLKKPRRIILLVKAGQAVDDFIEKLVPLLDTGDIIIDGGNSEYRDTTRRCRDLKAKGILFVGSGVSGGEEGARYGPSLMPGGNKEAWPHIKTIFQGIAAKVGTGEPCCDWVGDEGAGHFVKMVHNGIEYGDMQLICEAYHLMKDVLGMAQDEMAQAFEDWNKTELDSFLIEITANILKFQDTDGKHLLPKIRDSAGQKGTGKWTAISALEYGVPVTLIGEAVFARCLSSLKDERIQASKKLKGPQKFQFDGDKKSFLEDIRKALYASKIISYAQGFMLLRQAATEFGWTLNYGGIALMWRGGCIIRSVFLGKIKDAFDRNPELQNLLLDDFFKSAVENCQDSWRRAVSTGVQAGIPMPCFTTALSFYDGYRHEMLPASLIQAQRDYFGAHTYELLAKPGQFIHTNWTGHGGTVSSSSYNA
On to `CC12CC3CC(C)(C1)CC(N)(C3)C2`, for which the inhibition is 7.37%.

`CC(=O)OCC(CCn1cnc2cnc(N)nc21)COC(C)=O`: the inhibition was -8.38%.

In the case of `S=c1nc[nH]c2nc[nH]c12`, the inhibition is -3.59%.

As for `Oc1c(Cl)cc(Cl)c2cccnc12`, the inhibition is 13%.

Consider `CC1=NS(=O)(=O)c2cc(Cl)ccc2N1`, for which the inhibition was 4.77%.

As to `OC(Cn1cncn1)(Cn1cncn1)c1ccc(F)cc1F`, the inhibition was 9%.

As for `NCCc1ccc(O)c(O)c1`, the inhibition is -4.79%.

Consider `CN=C(NC#N)NCCSCc1nc[nH]c1C`, for which the inhibition was -10.7%.

For `COc1c(N2CCNC(C)C2)c(F)cc2c(=O)c(C(=O)O)cn(C3CC3)c12` (configuration not stated), the inhibition is -4.88%.

Turning to `CC1COc2c(N3CCN(C)CC3)c(F)cc3c(=O)c(C(=O)O)cn1c23` (configuration not stated), the inhibition is 0.495%.

For the molecule `O=C(C1CCCCC1)N1CC(=O)N2CCc3ccccc3C2C1` (configuration not stated), the inhibition was -0.949%.

Consider `CCc1cc(C(N)=S)ccn1`, for which the inhibition is 11%.

As to `CC1=C(/C=C/C(C)=C/C=C/C(C)=C/C(=O)O)C(C)(C)CCC1`, the inhibition was -0.523%.

For `CCCCNc1cc(C(=O)O)cc(S(N)(=O)=O)c1Oc1ccccc1`, the inhibition was 0%.

`O=c1[nH]cnc2[nH]ncc12`: the inhibition was 10.8%.

Regarding `O=C1c2c(O)ccc(O)c2C(=O)c2c(NCCNCCO)ccc(NCCNCCO)c21`, the inhibition was 13%.

As for `O=C(O)c1cc(=O)c2c(OCC(O)COc3cccc4oc(C(=O)O)cc(=O)c34)cccc2o1`, the inhibition is 10.5%.

Regarding `CC(C)C(=O)Nc1ccc([N+](=O)[O-])c(C(F)(F)F)c1`, the inhibition is -5.89%.

On to `CC(COc1ccccc1)N(CCCl)Cc1ccccc1` (configuration not stated), for which the inhibition was 0.0837%.

`CCCc1nc2c(C)cc(-c3nc4ccccc4n3C)cc2n1Cc1ccc(-c2ccccc2C(=O)O)cc1`: the inhibition is 2.16%.

`CC(=O)CC(c1ccccc1)c1c(O)c2ccccc2oc1=O` (configuration not stated): the inhibition was 6.78%.

As to `NS(=O)(=O)c1cc2c(cc1Cl)NCNS2(=O)=O`, the inhibition is -1.9%.

Consider `CS(=O)(=O)OCCCCOS(C)(=O)=O`, for which the inhibition is 1.77%.

With `CCOC(=O)C1=C(C)NC(C)=C(C(=O)OC)C1c1cccc([N+](=O)[O-])c1` (configuration not stated), the inhibition is 2.14%.

For `COc1ccccc1OCCNCC(O)COc1cccc2[nH]c3ccccc3c12` (configuration not stated), the inhibition was 6.21%.

For `O=C(O)CCCc1ccccc1`, the inhibition is -10%.

Take `NNCCc1ccccc1`: the inhibition was 8.47%.

Take `CC1Cc2ccccc2N1NC(=O)c1ccc(Cl)c(S(N)(=O)=O)c1` (configuration not stated): the inhibition is 0.53%.

As for `CC(C)Cc1ccc(C(C)C(=O)O)cc1` (configuration not stated), the inhibition is -4.32%.

As for `N[C@@H]1CONC1=O`, the inhibition was 6.28%.

On to `CCN(Cc1ccncc1)C(=O)C(CO)c1ccccc1` (configuration not stated), for which the inhibition is -16.3%.

On to `CCCc1cc(=O)[nH]c(=S)[nH]1`, for which the inhibition was -7.2%.

Take `O=C(O)c1cccnc1`: the inhibition is -13.9%.

Regarding `CC(C[N+](C)(C)C)OC(N)=O` (configuration not stated), the inhibition was -9.2%.

On to `COc1ccc(Cl)cc1C(=O)NCCc1ccc(S(=O)(=O)NC(=O)NC2CCCCC2)cc1`, for which the inhibition was 12.3%.

`N[C@@H](Cc1cc(I)c(Oc2cc(I)c(O)c(I)c2)c(I)c1)C(=O)O`: the inhibition was 12.1%.

On to `CC1(C)O[C@@H]2[C@@H](CO[C@@]3(COS(N)(=O)=O)OC(C)(C)O[C@@H]23)O1`, for which the inhibition is 5.76%.

As to `COCCOC(=O)C1=C(C)NC(C)=C(C(=O)OC(C)C)C1c1cccc([N+](=O)[O-])c1` (configuration not stated), the inhibition is 2.88%.

`NNC(=O)c1ccncc1`: the inhibition is 6.29%.

Test system in a further assay: not listed separately
As to the kind of experiment: modulation of C. elegans fzo-1 (AID 1259413).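 Further: fzo-1 mutant C. elegans worms in liquid wells.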 The note with it: C. elegans fzo-1 modulator screen, mean read-out; stronger effect = higher value.
As for `CC12CC3CC(C)(C1)CC(N)(C3)C2`, the mean signal is 254.

For the molecule `CC(=O)OCC(CCn1cnc2cnc(N)nc21)COC(C)=O`, the mean signal is 292.

Take `S=c1nc[nH]c2nc[nH]c12`: the mean signal is 247.

`Oc1c(Cl)cc(Cl)c2cccnc12`: the mean signal is 244.

In the case of `CC1=NS(=O)(=O)c2cc(Cl)ccc2N1`, the mean signal is 242.

Regarding `OC(Cn1cncn1)(Cn1cncn1)c1ccc(F)cc1F`, the mean signal is 277.

Take `NCCc1ccc(O)c(O)c1`: the mean signal is 263.

`CN=C(NC#N)NCCSCc1nc[nH]c1C`: the mean signal is 239.

On to `COc1c(N2CCNC(C)C2)c(F)cc2c(=O)c(C(=O)O)cn(C3CC3)c12` (configuration not stated), for which the mean signal was 254.

As to `CC1COc2c(N3CCN(C)CC3)c(F)cc3c(=O)c(C(=O)O)cn1c23` (configuration not stated), the mean signal is 237.

In the case of `O=C(C1CCCCC1)N1CC(=O)N2CCc3ccccc3C2C1` (configuration not stated), the mean signal was 236.

Regarding `CCc1cc(C(N)=S)ccn1`, the mean signal was 267.

`CC1=C(/C=C/C(C)=C/C=C/C(C)=C/C(=O)O)C(C)(C)CCC1`: the mean signal was 223.

As for `CCCCNc1cc(C(=O)O)cc(S(N)(=O)=O)c1Oc1ccccc1`, the mean signal is 228.

On to `O=c1[nH]cnc2[nH]ncc12`, for which the mean signal was 267.

As to `O=C1c2c(O)ccc(O)c2C(=O)c2c(NCCNCCO)ccc(NCCNCCO)c21`, the mean signal was 214.

Take `O=C(O)c1cc(=O)c2c(OCC(O)COc3cccc4oc(C(=O)O)cc(=O)c34)cccc2o1`: the mean signal was 249.

`CC(C)C(=O)Nc1ccc([N+](=O)[O-])c(C(F)(F)F)c1`: the mean signal is 187.

For `CC(COc1ccccc1)N(CCCl)Cc1ccccc1` (configuration not stated), the mean signal is 239.

Consider `CCCc1nc2c(C)cc(-c3nc4ccccc4n3C)cc2n1Cc1ccc(-c2ccccc2C(=O)O)cc1`, for which the mean signal was 236.

Regarding `CC(=O)CC(c1ccccc1)c1c(O)c2ccccc2oc1=O` (configuration not stated), the mean signal is 249.

`NS(=O)(=O)c1cc2c(cc1Cl)NCNS2(=O)=O`: the mean signal is 233.

`CS(=O)(=O)OCCCCOS(C)(=O)=O`: the mean signal was 241.

With `CCOC(=O)C1=C(C)NC(C)=C(C(=O)OC)C1c1cccc([N+](=O)[O-])c1` (configuration not stated), the mean signal is 230.

On to `COc1ccccc1OCCNCC(O)COc1cccc2[nH]c3ccccc3c12` (configuration not stated), for which the mean signal was 201.

On to `O=C(O)CCCc1ccccc1`, for which the mean signal is 232.

On to `NNCCc1ccccc1`, for which the mean signal is 213.

Regarding `CC1Cc2ccccc2N1NC(=O)c1ccc(Cl)c(S(N)(=O)=O)c1` (configuration not stated), the mean signal is 231.

With `CC(C)Cc1ccc(C(C)C(=O)O)cc1` (configuration not stated), the mean signal is 242.

Consider `N[C@@H]1CONC1=O`, for which the mean signal was 211.

Take `CCN(Cc1ccncc1)C(=O)C(CO)c1ccccc1` (configuration not stated): the mean signal was 244.

As for `CCCc1cc(=O)[nH]c(=S)[nH]1`, the mean signal was 248.

Regarding `O=C(O)c1cccnc1`, the mean signal was 255.

For `CC(C[N+](C)(C)C)OC(N)=O` (configuration not stated), the mean signal was 276.

On to `COc1ccc(Cl)cc1C(=O)NCCc1ccc(S(=O)(=O)NC(=O)NC2CCCCC2)cc1`, for which the mean signal was 242.

Consider `N[C@@H](Cc1cc(I)c(Oc2cc(I)c(O)c(I)c2)c(I)c1)C(=O)O`, for which the mean signal was 252.

Turning to `CC1(C)O[C@@H]2[C@@H](CO[C@@]3(COS(N)(=O)=O)OC(C)(C)O[C@@H]23)O1`, the mean signal is 229.

As to `COCCOC(=O)C1=C(C)NC(C)=C(C(=O)OC(C)C)C1c1cccc([N+](=O)[O-])c1` (configuration not stated), the mean signal is 225.

Regarding `NNC(=O)c1ccncc1`, the mean signal is 247.
